Bioassay records: PubChem BioAssay, Broad Institute
Shown are actives, neighbours in structure and some others; about 2.2% of the full set was active somewhere.
MITF TRPM1 inh – inhibitors of MITF-driven TRPM1 promoter in melanoma cells; SK-MEL-5 TRPM1 promoter luciferase, 24 h; inhibition, % at 12.5 µM; actives 0.83% (n = 330,000); AID 488899;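 active means mean inhibition across replicates of 60% or more, whatever share of single replicates reaches that level; inconclusive means some that reach 60%, reason not given; inactive means mean inhibition across replicates below 60%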
EWS-Fli inh – blocks EWS/Fli oncoprotein-driven transcription; A673 NR0B1-luciferase reporter, viability-normalised; inhibition, % at 12.6 µM; actives 0.67% (n = 350,000); AID 651661;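 active means mean inhibition of at least 50% after viability correction, with every replicate also passing that limit; inconclusive means mean reaches 50% but only one of two replicates passes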;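 further: firefly luciferase signal divided by Alamar Blue viability fluorescence both relative to DMSO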
Shn3 inh set2 – reduces Shn3 3'UTR luciferase signal in osteoblasts; Clone20 osteoblast Shn3 3'UTR firefly luciferase, 24 h; inhibition, % at 12.5 µM; actives 0.52% (n = 360,000);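 active means mean inhibition of at least 75% with every replicate also reaching 75%; inconclusive means mean inhibition at least 75% but some replicate below; inactive means mean inhibition below 75%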;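 further: 0% = median of neutral control wells and 100% = pilot-screen positive control compound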
EBV LMP1 NFkB – inhibitors of Epstein-Barr LMP1-induced NF-kappaB reporter. actives 0.69% (n = 350,000). inhibition, % at 12.5 µM. LMP1-induced NF-kappaB luciferase reporter cells, luminescence; in the data active means inhibition above about 41%; inconclusive means no clear call, values can overlap the other calls;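 further: 0% = neutral control wells and 100% = reference inhibitor control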
PAX8 reporter – inhibitors of PAX8 transcriptional activity in RMG-I cells; RMG-I TPO-luciferase reporter, SteadyGlo, 24 h; inhibition, % at 12.6 µM; actives 1.2% (n = 360,000); AID 652154;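 active means mean replicate inhibition at least 60% with every replicate also reaching 60%; inconclusive means only one of the two criteria is met; inactive means mean below 60% and not all replicates reaching 60%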;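 further: luciferase light reporting Pax8 driven TPO promoter activity; plate controls were median of neutral control wells for no effect and mitoxantrone controls for full effect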
LGR2 antag – blocks bursicon-induced cAMP signaling via Drosophila LGR2; HEK293 LGR2, CRE-luciferase, bursicon-stimulated, 4 h; inhibition, % at 9.99 µM; actives 0.35% (n = 380,000);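 active means drop in luminescence signal, shown as inhibition above about 50% in the replicate tests, limit read from the data, passing the limit was not always enough; inconclusive means probably only some replicates passing the limit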;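 further: agonist challenge used bursicon conditioned medium at about half maximal strength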
* = called active by the depositor; ? = inconclusive; / = not tested or not shown.

SMILES	MITF TRPM1 inh	EWS-Fli inh	Shn3 inh set2	EBV LMP1 NFkB	PAX8 reporter	LGR2 antag
Cc1ccc(C)c(N=Nc2ccc(O)c3ncccc23)c1	63.6*	/	85.8*	61.3*	-6.7	52.0*
COc1ccc2c3c(n(C)c2c1)[C@H](CO)N(Cc1ccccc1)CC31CCN(S(C)(=O)=O)CC1	/	34.7	/	/	/	-22.9
COc1ccc(NC(=O)N(C)C[C@@H]2Oc3cc(C#CCC(C)C)ccc3S(=O)(=O)N([C@@H](C)CO)C[C@H]2C)cc1	/	15.5	/	/	50.4	22.0
COc1ccc(/C=C/C(=O)c2ccc([N+](=O)[O-])o2)cc1	/	41.4	50.2	-51.3	31.2	6.8
CCSc1nc2ccc(OC)cc2cc1C#N	-69.1	/	-39.3	77.6*	/	/
C[C@H]1CN([C@@H](C)CO)C(=O)Cc2cc(NC(=O)c3ccncc3)ccc2O[C@H]1CN(C)Cc1ccc(C(=O)Nc2ccccc2N)cc1	/	38.2	/	/	-4.1	-7.3
O=C(C[C@@H]1C[C@@H]2c3cc(NS(=O)(=O)c4ccc(F)cc4)ccc3O[C@@H]2[C@H](CO)O1)NCc1cccc(F)c1	/	4.1	/	/	0.2	-12.7
CC(=O)[C@@]1(O)Cc2c(O)c3c(c(O)c2[C@H](O[C@H]2C[C@H](N)[C@H](O)[C@H](C)O2)C1)C(=O)c1ccccc1C3=O	/	59.2*	93.4*	/	104.2*	97.7*
O=C(CCN1CCC(c2ccccc2)C1)c1ccc2c(c1)OCCO2 (configuration not stated)	7.1	-3.4	10.9	82.1*	76.3*	-36.3
CCOc1ccc(OCC(=O)Nc2nccs2)cc1	52.2	/	8.0	42.9*	/	/
CC[n+]1ccccc1/C=C/c1ccc(N(C)C)cc1	42.3	23.6	80.0	8.8	49.3	31.3
C[C@H](CO)N1C[C@H](C)[C@H](CN(C)C)OCCCC[C@H](C)Oc2ccc(NC(=O)Nc3ccc4c(c3)OCO4)cc2C1=O	/	-4.8	/	/	-28.1	0.0
COc1ccc(NC(=O)Nc2ccc3c(c2)C(=O)N([C@H](C)CO)C[C@H](C)[C@H](CN(C)S(=O)(=O)c2c(C)noc2C)OCCCC[C@H](C)O3)cc1	/	-6.2	/	/	11.0	-5.9
COCCNC(=O)C[C@H]1CC[C@H]2[C@@H](COC[C@H](O)CN2C(=O)Nc2ccc3c(c2)OCO3)O1	/	-8.4	/	/	-24.1	3.3
Cc1c(N=C2C=CC(=O)c3ccccc32)c(=O)n(-c2ccccc2)n1C	70.9*	40.8	-11.7	-11.7	11.3	18.2
C[C@@H]1CN([C@@H](C)CO)C(=O)c2cc(NS(=O)(=O)c3ccc(Cl)cc3)ccc2O[C@@H](C)CCCCO[C@@H]1CN(C)C(=O)Nc1ccc(F)cc1	/	-4.6	/	/	5.5	-3.0
Cc1ccc(NC(=O)c2cc(S(=O)(=O)NCCC3=CCCCC3)ccc2F)cc1	-10.2	14.8	75.3	-9.9	64.1*	25.6
CCn1c2ccccc2c2cc(C3C(C#N)=C(N)Oc4n[nH]c(COC)c43)ccc21 (configuration not stated)	10.1	/	0.7	92.2*	/	/
C[C@H](NC(=O)c1ccco1)C(=O)Nc1ccc2c(c1)OCO2	1.6	0.6	12.0	-4.4	1.3	20.1
N#CCC(=O)N/N=C/c1cn(Cc2cccc3ccccc23)c2ccccc12	24.7	52.6*	0.9	21.8	25.7	-10.0
C[C@@H]1CCCCO[C@@H](CN(C)Cc2ccc(Cl)c(Cl)c2)[C@H](C)CN([C@@H](C)CO)C(=O)c2cc(NC(=O)Nc3ccc(F)cc3)ccc2O1	/	9.5	/	/	67.3*	18.7
COC(=O)C1=C(C)N(Cc2cccc(C(F)(F)F)c2)C(=NCc2ccc(C(F)(F)F)cc2)NC1c1ccc(F)cc1 (configuration not stated)	/	48.3	/	/	36.1	5.7
COc1nc(OC)nc(Oc2ccc(Cl)cc2[N+](=O)[O-])n1	13.8	5.1	-13.3	-4.8	0.9	-8.9
O=C(c1ccccc1)N1CCSc2sccc2C1=O	50.3	67.2*	26.9	72.2*	53.9	97.7*
COc1ccc(S(=O)(=O)N(C)C[C@@H]2Oc3c(NC(=O)c4nc5ccccc5s4)cccc3C(=O)N([C@@H](C)CO)C[C@@H]2C)cc1	/	11.0	/	/	/	-32.4
